Pf growth 48h: Primary qHTS for delayed death inhibitors of the malarial parasite plastid, 48 hour incubation; 5.9% of 310,000 active; P. falciparum luciferase growth in erythrocytes, 48 h; Potency, µM (doses to about 28.7 µM), inactives show at the top dose activity change, negative = inhibition, usual class: inhibitors; note: potency is the fitted concentration of half-maximal effect
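Compounds are pin-transferred into medium, infected erythrocytes (2% hematocrit, 0.1% parasitemia final) are added, and plates sit one parasite generation at 37 C in 5% CO2. Detection reagent is then added and luminescence measured.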
HCV inh: qHTS Assay for Inhibitors of Hepatitis C Virus (HCV); Potency, µM (doses to about 41.8 µM), for the others: at the top dose activity change, negative = inhibition, most hits filed as inhibitors; Huh7.5.1 HCVcc-Cre infection, luciferase reporter, 44 h; 3.4% of 340,000 active; note: potency is the fitted concentration of half-maximal effect
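A cell-based infection assay in which seeded cells (1,000 per well) receive test compound after 4 h, are inoculated with HCVcc-Cre at approximately 0.5 moi, and are incubated 44 h before luminescence detection.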
Pf growth 96h: Primary qHTS for delayed death inhibitors of the malarial parasite plastid, 96 hour incubation; 6.9% of 320,000 active; Potency, µM (doses to about 28.7 µM), for inactives: at the top dose activity change, negative = inhibition, hits mostly inhibitors; AID 504834, 2011; P. falciparum luciferase reporter growth, 96 h; note: potency is the fitted concentration of half-maximal effect
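Delayed-death screen, second-generation endpoint: infected erythrocytes, 2% hematocrit, 0.05% parasitemia final; 96 hours at 37 C, 5% CO2; luciferase detection reagent; luminescence decrease equals reduced growth.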
HCMV inh: qHTS Assay for inhibitors of the human cytomegalovirus (HCMV); 4.5% of 410,000 active; activity change, negative = inhibition, % at 57.5 µM; HFF cells, HCMV-luciferase reporter, 72 h; active compounds read low; AID 1259415, 2018; in the data active = activity change below about -60%; inconclusive = no clear call, values can overlap the other calls; inactive = above about -39%
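Steps: HFFs plated, 16 h 37C; compounds added; HCMV-luciferase added to MOI 1 PFU/cell; 72 h 37C; OneGlo reagent, 5 min room temperature; luminescence read, normalized to controls.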
Starred values were filed as active, the others as inactive; ? = inconclusive; nt = no result shown; [ ] = dose if it differs, or a comment. Sampled rows, rich in hits. Any-hit rate of the full collection: about 13%. Unless noted, calls come from the whole dose curve; as a rule, active = well fitted inhibition curve with a large enough effect; inconclusive = small, poorly fitted or top-dose-only effect, or another doubt; inactive = no such curve, though single readings can be large or run the other way. % is set by controls: 0 for no effect and ±100 for the full control effect.

SMILES | Pf growth 48h | HCV inh | Pf growth 96h | HCMV inh
COc1ccc(Cl)cc1Nc1nc(N)c2ccccc2n1 | 9.3µM* | 14µM* | ? | 84
CC1CC1C(=O)Nc1cc(S(=O)(=O)N2CCOCC2)ccc1N1CCCC1 (centres undefined) | -21% | 10µM* | -22% | ?
OC(COc1ccc(Cl)cc1)CN1CCN(c2cccc(Cl)c2)CC1 (centres undefined) | ? | -13% | 43% | -7
Cc1ccc(-n2nnc(-c3nc(-c4cccs4)no3)c2N)c(C)c1 | nt | nt | nt | 0
CCC(=O)Nc1ccc(Cl)c(NC(=O)c2cccc(OC)c2)c1 | -6% | ? | 14% | -88*
Cc1ccsc1/C=N/N1CCN(c2ccccc2)CC1 | 43% | -7% | 208% | 38
CC(=O)c1cccc(NC(=O)CCS(=O)(=O)c2cc(Br)cc3c2N(C(=O)C2CC2)CC3)c1 | nt | nt | nt | -10
Cc1cc(C)c(S(=O)(=O)Nc2ccc3oc(C)c(C(=O)OC(C)C)c3c2)cc1C | nt | nt | nt | -17
Cc1nn(S(=O)(=O)c2ccc(F)cc2)c(C)c1S(=O)(=O)N1CCCCCC1 | nt | nt | nt | 20
Cc1ccc2oc(=O)n(CCCOc3ccc(Cl)cc3)c2c1 | nt | nt | nt | -8
Cc1cc(C)cc(C(=O)NC(=S)Nc2ccc(Cc3ccncc3)cc2)c1 | ? | ? | -8% | -74*
COc1ccc(CCNC(=O)CCc2c(C)nc3cc(-c4ccccc4OC)nn3c2C)c(OC)c1 | nt | nt | nt | -14
CCC(C(=O)N1CCN(C(=O)c2ccco2)CC1)c1ccccc1 (centres undefined) | -11% | -6% | ? | 32
CCCc1cc(=O)oc2cc(C)c3c(C(C)(C)C)coc3c12 | nt | nt | nt | 5
COC(=O)C1=C(C)NC2=C(C(=O)CCC2)C1c1cn(Cc2ccc(Cl)cc2Cl)nc1-c1ccccc1 (centres undefined) | 2.6µM* | ? | 1.9µM* | -61*
CC(=O)Oc1cc(C)c(OC(C)=O)c2ccccc12 | 6.7µM* | nt | 4.8µM* | -12
Cc1c(C)c2c(OCC(=O)NCC(O)c3ccccc3)cc3c(c2oc1=O)CCC(C)(C)O3 (centres undefined) | ? | -17% | 4.7µM* | -26
Cc1nc(-c2ccc(F)cc2)c(CC(=O)N2CCN(S(=O)(=O)c3cccc([N+](=O)[O-])c3)CC2)s1 | 9.3µM* | ? | 12µM* | -18
CCc1ccc(NC(=O)C(C)n2nnc3sc(-c4ccccc4)cc3c2=O)cc1 (centres undefined) | nt | nt | nt | -4
CC1(C)Cc2nc3sc4c(SCC(=O)O)ncnc4c3cc2CO1 | 0.83µM* | -11% | ? | 0
COc1ccc(NC(=O)c2sc3nc[nH]c(=O)c3c2C)cc1OC | nt | nt | nt | -18
O=C(Cn1ncc2c([nH]c3ccccc32)c1=O)NCCCN1CCN(c2ccc(F)cc2)CC1 | nt | nt | nt | -11
C[C@@H]1CN([C@H](C)CO)C(=O)c2cc(Br)cnc2O[C@H]1CN(C)C(=O)c1ccc(F)cc1 | nt | nt | nt | -9
O=C(O)C1CCN(c2c([N+](=O)[O-])cc(C(F)(F)F)cc2[N+](=O)[O-])CC1 | -23% | 8% | -13% | 33
O=[N+]([O-])c1ccc(Sc2cccc3cccnc23)c([N+](=O)[O-])c1 | -10% | -11% | nt | -106*
SMILES | Pf growth 48h | HCV inh | Pf growth 96h | HCMV inh
COc1cc(CNCc2ccccn2)ccc1OCc1ccc(Cl)cc1Cl | ? | ? | 10µM* | -2
O=C(Nc1cccc(/C=C/c2ccccn2)c1)c1ccc(-n2cncn2)c([N+](=O)[O-])c1 | 5.2µM* | ? | 4.7µM* | -23
Cc1ccc(NC(=O)c2nc[nH]c2C(=O)N2CCc3ccccc3C2)cc1 | -1% | 3% | ? | -75*
Cc1cn(CC(=O)NCc2ccccc2)c(=O)[nH]c1=O | nt | 7% | nt | -2
O=C(Nc1ccc2nc3n(c(=O)c2c1)CCCCC3)c1cccc(C(F)(F)F)c1 | nt | nt | nt | -69*
Cc1nc(NC(=O)c2ccccc2)sc1-c1csc(Nc2ccc(Cl)cc2)n1 | ? | nt | 10µM* | nt
CC(C)Cc1nn2c(=O)cc(COC(=O)c3ccc4c(c3)OCO4)nc2s1 | nt | nt | nt | 1
Cc1cccc(NC(=O)CSCC(=O)Nc2cccc(S(=O)(=O)N3CCCCCC3)c2)c1 | ? | 0% | -4% | -33
Cc1cc(C)c2nc(C(F)(F)F)nc(N3CCN(C(=O)c4ccco4)CC3)c2c1 | ? | 13µM* | ? | ?
O=S(=O)(O)c1cccc2c(N=Nc3ccc(O)c4ncccc34)cccc12 | ? | ? | -17% | nt
O=c1oc2c(CN3CCCC3)c(O)ccc2cc1-c1ccccc1 | nt | nt | nt | 16
COC(=O)c1cc(-c2ccc(Br)cc2)c2c(=O)n(C)c(=O)n(C)c2n1 | -11% | 5% | 5.9µM* | 12
O=C(CC1N=C2c3ccccc3N=C(SCC(=O)Nc3ccccc3F)N2C1=O)NCc1ccc2c(c1)OCO2 (centres undefined) | nt | nt | nt | 24
COc1cc2c(-c3ccc4[nH]ccc4c3)c(-c3ccc(C#N)cc3)oc(=O)c2cc1OC | ? | 11µM* | 4.7µM* | -25
COc1ccc(C(CC(=O)N2CCCC2)c2c(OC)cc(OC)c3c(-c4ccccc4)cc(=O)oc23)cc1 (centres undefined) | 9.3µM* | ? | ? | 49
Cn1nnnc1SCC(=O)NC1CCCCC1 | 19% | 13% | 73% | -22
Cc1ccc(S(=O)(=O)N2CCC(=O)N(CCOC(=O)Nc3cccc(Cl)c3)CC2)cc1 | -22% | ? | -10% | -64*
O=C(/C=C/c1ccc(OC(F)F)cc1)Nc1cccc(S(=O)(=O)NC2=NCCCCC2)c1 | -3% | ? | -3% | -69*
COc1ccc(OC)c(NC(=O)Cn2cnc3sc(C)c(S(=O)(=O)N4CCN(c5ccccc5OC)CC4)c3c2=O)c1 | nt | nt | nt | 9
CCC(C)(C)NC(=O)C(c1ccc(F)cc1)N(Cc1cccc(OC)c1)C(=O)c1cnccn1 (centres undefined) | ? | 7% | -7% | -32
O=C(N/N=C/c1ccccc1C(=O)O)c1ccccc1Br | 21% | 20% | 0% | 0
COc1cc2c(C(=O)N3CCN(C)CC3)c(C)n(-c3ccccc3)c2cc1Br | 4.7µM* | 1% | 1.5µM* | 2
